FBPA Giardia inh: inhibitors of Giardia lamblia fructose-1,6-bisphosphate aldolase; purified Giardia FBPA; Potency, µM (top dose mostly 59.6 µM), without a hit: at the highest dose activity, negative = inhibition, usual class: inhibitors; hit rate 0.71% among 290,000; also: potency is read from the fitted curve at half-maximal effect; % is scaled to controls: 0 for no effect and ±100 for the full control effect; nearly all actives have a fitted effect of over 55% in size
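Giardia FBPA (40 nM reagent) was preincubated 10 min at RT with compound (up to 57.5 uM final), then substrate plus GAPDH/TPI/NAD/arsenate coupling system with diaphorase/resazurin was added; resorufin fluorescence (525/598 nm) was read after 20 min.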
Sm TGR block: blocks Schistosoma mansoni thioredoxin glutathione reductase | hit rate 3% among 360,000 | Q962Y6 | purified TGR, DTNB reduction, TNB absorbance 405 nm | Potency, µM (series often up to 114 µM), for the others: at the highest dose activity change, negative = inhibition, usual class: inhibitors; also: potency is read from the fitted curve at half-maximal effect; % is scaled to controls: 0 for no effect and ±100 for the full control effect; nearly all actives have a fitted effect of over 60% in size
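TGR 20 nM + NADPH 100 uM (dispensed conc.), cpd preinc 15 min RT; start with NADPH (500 uM addition) then DTNB (15 mM addition). Kinetic TNB absorbance, 405 nm filter. Four-parameter Hill fit across titration.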
Tb PYK inh: blocks Trypanosoma brucei pyruvate kinase | Q57TT1 | TbPYK enzyme, Kinase-Glo Plus ATP luminescence, 45 min | Potency, µM (titrated, usually from 76.8 µM), for inactives: at the highest dose activity, negative = inhibition, usual class: inhibitors | hit rate 0.12% among 410,000; also: potency is read from the fitted curve at half-maximal effect; % is scaled to controls: 0 for no effect and ±100 for the full control effect; nearly all actives have a fitted effect of over 50% in size
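In this concentration-response screen, enzyme-free wells defined baseline while DMSO plates tracked drift. Each reaction combined TbPYK, substrate, compound and 130 uM ADP for 45 min at room temperature. Kinase-Glo Plus luminescence gave the signal.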
LmPK inh: blocks Leishmania mexicana pyruvate kinase activity; Q27686; purified LmPK, Kinase-Glo ATP luminescence, 1 h; Potency, µM (doses to about 57.5 µM), for the others: at the highest dose activity change, negative = inhibition, hits mostly inhibitors; hit rate 0.37% among 290,000; AID 1721; also: potency is read from the fitted curve at half-maximal effect; % is scaled to controls: 0 for no effect and ±100 for the full control effect
Target sequence (Q27686 whole entry, looked up): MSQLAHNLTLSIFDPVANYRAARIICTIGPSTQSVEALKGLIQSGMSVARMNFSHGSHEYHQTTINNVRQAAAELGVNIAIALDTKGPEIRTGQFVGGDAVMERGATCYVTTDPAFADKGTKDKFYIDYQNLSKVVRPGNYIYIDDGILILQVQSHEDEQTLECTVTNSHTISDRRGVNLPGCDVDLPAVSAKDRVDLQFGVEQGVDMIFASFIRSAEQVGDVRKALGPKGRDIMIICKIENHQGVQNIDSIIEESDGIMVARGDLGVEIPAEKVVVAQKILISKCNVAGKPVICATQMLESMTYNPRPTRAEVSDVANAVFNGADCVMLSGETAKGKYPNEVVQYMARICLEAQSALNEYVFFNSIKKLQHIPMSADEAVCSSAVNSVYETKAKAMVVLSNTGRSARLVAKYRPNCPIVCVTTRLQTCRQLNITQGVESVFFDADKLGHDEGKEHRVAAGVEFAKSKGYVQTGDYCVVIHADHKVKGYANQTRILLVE
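qHTS format; LmPK 0.1 nM; substrates PEP 0.5 mM and ADP 0.1 mM. One-hour room-temperature incubation, then coupled luciferase luminescence; 0.5 nM enzyme wells mark activation.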
Cycloheximide cs: counter-screen hit for Shiga toxin inhibitors, cycloheximide; cell reporter, cycloheximide protein synthesis inhibition counterscreen; AID 2314; hit rate 12% among 300,000; max response, %; in the data active = max response mostly above about 13%, no sharp cut-off; inactive = mostly below about 14%; also: read at 38.3 µM for the half of the compounds with a filed dose; 0% is about no effect
Shiga toxin inh: Shiga toxin inhibition; Vero cells, Shiga toxin protein synthesis inhibition reporter; AID 2315; inhibition, % at 38.7 µM; hit rate 9.2% among 290,000; in the data active = inhibition mostly above about 28%, no sharp cut-off; inactive = mostly below about 43%; also: 0% is about no effect
* hit, by the source's call; ? = inconclusive; nt = no result given; + = active, no number. Many of the other results were omitted from the sample, so hits are more common in it than they were. Unless noted, calls follow the shape of the dose curve; as a rule, active = well fitted curve in the direction sought with a large enough effect; inconclusive = small, poorly fitted or top-dose-only effect, or another doubt; inactive = no such curve, though single readings can be large; an effect the other way counts as inactive or inconclusive.

SMILES	FBPA Giardia inh	Sm TGR block	Tb PYK inh	LmPK inh	Cycloheximide cs	Shiga toxin inh
CC[C@H](C)[C@H](NC(=O)[C@H](C)NC(=O)[C@@H](N)C(C)C)C(=O)N[C@H](C(=O)N[C@H](C(=O)N[C@@H](CC(C)C)C(=O)N[C@H](C(=O)N[C@@H](CCCCN)C(=O)O)C(C)C)C(C)C)[C@@H](C)O	8%	nt	nt	nt	-2	-6
O=C(Nc1ccc2[nH]ncc2c1)c1ccccc1	-5%	6%	-2%	-7%	22*	25
Cc1ccc(C(=O)Cc2ccccc2)o1	nt	?	3%	nt	nt	nt
Nc1nc(CSc2nc3ccccc3s2)nc(Nc2ccccc2)n1	-5%	0%	nt	5%	21*	-14
COC(OC)c1ccnc(-c2ccc(OC(=O)c3ccccc3)cc2)n1	0%	1%	4%	8%	27	43
COC(=O)CN(C)C(=O)c1ccc(OC2CCN(S(=O)(=O)N(C)C)CC2)cc1	-5%	-23%	7%	1%	21*	33*
Cc1ccccc1-c1nnc(CN2CCC(C)CC2)o1	-4%	24%	6%	0%	27*	71*
CC(=O)N[C@@H](CCC(=O)O)C(=O)O	nt	nt	2%	nt	nt	nt
COc1ccc(Nc2nccc(-c3cccc(N)c3)n2)cc1	-8%	-9%	4%	0%	68*	71*
COC(=O)N1C(=O)[C@@](Cc2ccccc2)(c2ccccc2)N1C(=O)OC	-3%	3.5µM*	-17%	-4%	12*	9
Cc1ccc(N2C(=O)NC(=O)/C(=C\c3cc(C)n(-c4ccc(C(=O)O)cc4)c3C)C2=O)cc1	-5%	?	-20%	0%	-3	-9
COc1cccc(NC(=O)c2oc3ccc(S(=O)(=O)N(C)C4CCCCC4)cc3c2C)c1	nt	3%	3%	nt	nt	nt
Cc1cc(C)cc(NC(=S)NC(=O)C2CC2)c1	nt	13µM*	-3%	-13%	10	-22
Cc1nc(NC(=O)CSc2nnnn2Cc2ccccc2)sc1C	-4%	1%	1%	1%	28*	75*
Cc1cccc(N2CCN(C(=O)Cn3ncc4c3-c3cc(C)ccc3OC4)CC2C)c1 (stereo not drawn)	nt	-1%	-4%	nt	nt	nt
C=CCNC(=S)NNC(=O)c1cccn(Cc2ccc(Cl)cc2Cl)c1=O	8%	6%	11µM*	3%	-2	-19
C/C(=N\NC(=O)Cc1ccccc1)c1cccs1	4%	6%	-3%	1%	9	-1
CCOc1ccc(C(=O)NC(C(=O)N2CCC2)C(C)C)cc1 (stereo not drawn)	nt	5%	7%	nt	nt	nt
C/C(=N\OCC(=O)Nc1ccccc1C(=O)O)c1cccs1	?	-7%	5%	10%	34*	98*
COc1ccc(-c2ccc(N(C)C)cc2)cc1C1C2C=CCC(C)C2C(=O)N1Cc1ccccc1 (stereo not drawn)	2%	nt	nt	nt	6	2
CC(C)c1ccc(S(=O)(=O)NCc2nc3cccnc3n2Cc2ccc(F)cc2)cc1	nt	8%	-8%	nt	nt	nt
Cc1cccc(NC(=O)c2ccccc2C(=O)Nc2cccc(C)c2)c1	nt	nt	2%	nt	nt	nt
Cc1cc(/C=C2/NC(=O)N(c3ccccc3)C2=O)c(C)n1-c1cccnc1	-10%	-13%	-4%	-1%	59*	91*
COc1ccc(/C=C/C2=NN(C)C(=O)CC2)cc1	1%	2%	-17%	-6%	34*	54*
Nc1nc(-c2ccccn2)nc(N)c1Cc1c(F)cccc1Cl	9%	18%	-2%	-11%	34*	43
SMILES	FBPA Giardia inh	Sm TGR block	Tb PYK inh	LmPK inh	Cycloheximide cs	Shiga toxin inh
COc1ccc2c(c1OC)C(=O)N(c1cccc(/C=C/C(=O)O)c1)C2	11%	0%	2%	-7%	-4	-4
O=C(NC1CC2CCC1C2)c1ccc(CN2CCOCC2)cc1 (stereo not drawn)	19%	-3%	1%	-3%	34*	117*
COCCCNC(=O)c1cccn2c(=O)c3cc4ccccc4cc3nc12	?	0%	-1%	2%	69*	84*
Cc1ccc(NC(=O)Nc2ccc(Cl)cn2)cc1	0%	6%	-3%	-2%	39*	44*
O=C(NCCc1ccccc1)c1ccc(CS(=O)(=O)Cc2ccccc2Cl)o1	nt	50µM*	-2%	nt	nt	nt
O=C(NCCc1csc2nc(-c3cccc(F)c3)nn12)c1ccc(Br)o1	nt	-9%	2%	nt	nt	nt
Oc1c(CN2CCOCC2)ccc2ccccc12	?	0.56µM*	1%	4%	-2	7
O=C(O)c1cc(N/N=C/c2c[nH]c3ccccc23)ccc1Cl	-8%	-20%	-5%	1%	58*	+
Cc1ccc(C(=O)NC(=S)Nc2cccc(NC(=O)c3ccccc3)c2)cc1[N+](=O)[O-]	1%	-26%	-3%	0%	3	7
N#C/C(=C\c1ccccc1O)C(=O)Nc1ccccn1	-3%	-4%	3%	4%	21*	82*
O=C(/C=C/c1ccco1)Nc1ccc(CN2CCOCC2)cc1	5%	20µM*	3%	1%	41*	46*
Cc1ccccc1NC(=O)/C=C/c1cccs1	-2%	-7%	-21%	-22%	28*	70*
O=C1CN=C(c2ccccc2)c2cc(Cl)ccc2N1Cc1ccc(Cl)cc1	nt	-4%	4%	nt	nt	nt
CCOC(=O)C(=Cc1ccccc1)C(=O)OCC	-13%	nt	nt	nt	-10	-21
O=C(CSc1ccc(-c2ccc(F)cc2)nn1)NCC1CCCO1 (stereo not drawn)	5%	0%	1%	1%	7	5
CCSc1nnc(NC(=O)c2ccccc2C)s1	-8%	7%	0%	-3%	36*	125*
COc1ccc2c(c1)CCc1c(C(=O)NCc3ccco3)noc1-2	-6%	-26%	-2%	2%	34*	67*
COc1cccc(-c2nnc(Nc3nc4c(F)cccc4s3)o2)c1	25%	-8%	-1%	5%	38	82*
CCC(C)NC(=O)CS(=O)Cc1nc(-c2cccc(C)c2)oc1C (stereo not drawn)	1%	25µM*	-9%	6%	4	15
COc1ccc(NC(=S)c2ccc(N(C)C)cc2)cc1	1%	1%	-14%	3%	54*	58*
CC1(O)C(c2ccccc2)=Nc2ccccc21 (stereo not drawn)	nt	nt	-13%	nt	nt	nt
O=C(Nc1ccc(COc2ccccc2)cc1)Oc1ccccc1N1CCOCC1	-2%	-2%	0%	-2%	17*	22
Cc1ccc2nc(/N=C(\N)NC(=O)NC3CCCCC3)nc(C)c2c1	4%	10%	2%	-2%	10	3
CCOc1cc(C(=O)Nc2cc3c(cc2N2CCCC2)n(C)c(=O)c(=O)n3C)cc(OCC)c1OCC	nt	50µM*	-4%	nt	nt	nt
